Sampled rows, rich in hits. Any-hit rate of the full collection: about 0.92%.
CIT2 TOR yeast – alters CIT2-GFP fluorescence in TOR pathway yeast screen. S. cerevisiae CIT2-GFP strain, flow cytometry, 3 h; 100 means same as DMSO wells. GFP response vs DMSO, % at 10 µM. 0.065% of 320,000 active;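 active = GFP response relative to DMSO above a set limit, near the screen mean plus 3 SD, cut at about 150% in these data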;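 also: ratio of well median GFP fluorescence to mean of DMSO wells on the plate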
RPL19A-GFP yeast – yeast TOR pathway RPL19A-GFP modulation | S. cerevisiae RPL19A-GFP strain, flow cytometry, 3 h; active compounds read low | percent response vs DMSO, % at 10 µM | 0.3% of 330,000 active | AID 2025;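 active = percent response vs DMSO below 50%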;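 also: median channel GFP fluorescence of the barcoded RPL19A-GFP strain; ratio of sample median GFP to plate DMSO average so 100% = DMSO; lower means less RPL19A-GFP as with rapamycin TOR inhibition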
MEP2-GFP yeast – yeast TOR pathway MEP2-GFP modulation | 0.51% of 330,000 active | S. cerevisiae MEP2-GFP strain, flow cytometry GFP, 3 h; 100% = DMSO control level | GFP response vs DMSO, % at 10 µM;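 active = GFP response versus DMSO above a set limit, roughly screen mean plus 3 SD, cut at about 180% in these data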;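 also: median GFP fluorescence of the barcode-gated MEP2-GFP cells per well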
AGP1 TOR yeast – alters AGP1-GFP fluorescence in TOR pathway yeast screen; AID 2066; S. cerevisiae AGP1-GFP multiplex flow cytometry, 3 h; GFP as percent of DMSO wells; 0.02% of 320,000 active; GFP response vs DMSO, % at 10 µM;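 active = GFP response relative to DMSO above a set limit, near screen average plus 3 SD, cut at about 150% in these data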;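 also: median GFP channel fluorescence of the gated AGP1 strain per well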
LAP4 TOR yeast – yeast TOR pathway LAP4-GFP modulation | S. cerevisiae LAP4-GFP multiplex, flow cytometry GFP, 3 h; median GFP as percent of DMSO wells | GFP response vs DMSO, % at 10 µM | 0.34% of 320,000 active | AID 2023;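 active = GFP response vs DMSO above a set limit, about the screen mean plus 3 SD, cut at about 150% in these data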
LAP4 cherry2 – reconfirmed LAP4-GFP TOR pathway modulator in yeast; shares compounds with LAP4 TOR yeast; S. cerevisiae LAP4-GFP strain, flow cytometry GFP, 3 h; GFP response vs DMSO, % at 10 µM; 20% of 590 active;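 active = GFP signal as percent of the solvent control above about 150%, meaning raised reporter expression, limit read from the data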;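 also: ratio of well median GFP fluorescence to plate DMSO mean so 100% = DMSO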
MEP2-GFP pick2 – yeast MEP2-GFP modulation, second cherry pick | S. cerevisiae MEP2-GFP strain, flow cytometry GFP, 3 h | shares compounds with LAP4 TOR yeast | 10% of 590 active | GFP response vs DMSO, % at 10 µM;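 active = GFP signal above 150% of the solvent control wells, that is a rise of more than half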;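 also: median channel GFP fluorescence of all gated yeast cells per well; ratio of median GFP to plate DMSO average so 100% = DMSO level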
RPL19A-GFP pick2 – reconfirmed modulator of RPL19A-GFP TOR reporter in yeast; AID 2623; GFP response vs DMSO, % at 10 µM; S. cerevisiae RPL19A-GFP strain, flow cytometry GFP, 3 h; active compounds read low; 100% means same as DMSO wells; shares compounds with LAP4 TOR yeast; 3% of 590 active;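 active = under 65% GFP response relative to DMSO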;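 also: median GFP channel fluorescence per well over the all cells gate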
CIT2 GFP CP2 – yeast CIT2-GFP TOR reporter modulation, second cherry pick; 8% of 590 active; shares compounds with LAP4 TOR yeast; GFP response vs DMSO, % at 10 µM; S. cerevisiae CIT2-GFP strain, flow cytometry GFP, 3 h; DMSO control wells read 100%;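 active = GFP response vs DMSO above about 150%, limit read from the data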;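 also: median green fluorescence per well over all gated yeast cells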
AGP1 GFP CP2 – reconfirmed modulator of AGP1-GFP TOR reporter in yeast; shares compounds with LAP4 TOR yeast; S. cerevisiae AGP1-GFP strain, flow cytometry GFP, 3 h; percent response vs DMSO, % at 10 µM; 590 tested, under 10 active; AID 2643;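 active = over 150 percent of DMSO response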;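 also: median GFP channel fluorescence over all cells without mother daughter split; sample median GFP divided by mean DMSO control so 100% equals DMSO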
Yeast autofluor – compound is autofluorescent in yeast s288c cells; shares compounds with LAP4 TOR yeast; S. cerevisiae s288c, 520 nm autofluorescence, flow cytometry, 3 h; active compounds read high; zero means same as solvent-only cells; fluorescence change (kMESF span) at 33 µM; 610 tested, under 10 active; AID 2757;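 active = fluorescence span over the dose series, or activity score, above about 33, limit read from the data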
Yeast autofl DR – yeast s288c autofluorescence artifact in dose response. fluorescence change (span) at 33 µM. 110 tested, under 10 active. shares compounds with LAP4 TOR yeast. S. cerevisiae s288c parental, compound autofluorescence, flow cytometry, 3 h. AID 488829;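 active = fluorescence change span, or the activity score built from it, above 25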
TORC1 bypass – stops wildtype yeast growth while TORC1 bypass cells still grow; shares compounds with LAP4 TOR yeast; S. cerevisiae BY4741 spot growth rating, 48-72 h; active compounds read low; growth rating (0-3) at 30 µM; 120 tested, under 10 active;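 active = growth rating at most 1 for wild type yeast while the TORC1 bypass strain still grows fully, rated 3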
An asterisk follows results filed as active; . = no result shown.

SMILES	CIT2 TOR yeast	RPL19A-GFP yeast	MEP2-GFP yeast	AGP1 TOR yeast	LAP4 TOR yeast	LAP4 cherry2	MEP2-GFP pick2	RPL19A-GFP pick2	CIT2 GFP CP2	AGP1 GFP CP2	Yeast autofluor	others
N#Cc1c(Nc2cccc(F)c2)sc2c(O)cc(=O)[nH]c12	102	94	100	103	101	.	.	.	.	.	.
CCN(CC)c1ccc(C=C2C(=O)OC(c3ccccc3)OC2=O)cc1 (stereo not given)	89	93	98	104	101	.	.	.	.	.	.
CC(=O)NC(=S)NNC(=O)CCc1ccccc1	94	95	100	101	107	.	.	.	.	.	.
COc1ccc2c(c1)S/C(=C\C(=O)c1ccncc1)N2C	68	56	103	56	106	97	114	62*	100	67	0.81
O=C(CCc1ccccc1)NNC(=O)Nc1ccc(F)c(Cl)c1	102	109	102	99	81	.	.	.	.	.	.
Cc1ccc(N=Nc2ccc(O)c3ncccc23)cc1C	102	103	107	94	132	.	.	.	.	.	.
CNc1nc(N)c([N+](=O)[O-])c(NCc2ccccc2)n1	102	104	104	106	91	.	.	.	.	.	.	Yeast autofl DR=0;TORC1 bypass=3
COc1cccc2oc3cc(C#CC4(O)CCCCC4)ccc3c(=O)c12	64	94	94	81	127	.	.	.	.	.	.
O=C(NCC1CCCO1)C1CCN(S(=O)(=O)N2CCCC2)CC1 (stereo not given)	101	100	98	107	105	.	.	.	.	.	.
Cc1ccc(/C=C2\C(=O)ON=C2c2ccccc2)o1	60	96	102	71	105	.	.	.	.	.	.
OC(CNCc1ccccc1)(c1ccc(F)cc1)c1ccc(F)cc1	101	96	99	100	100	.	.	.	.	.	.
C=CCN1C(=O)/C(=C/c2ccc(-c3ccc(F)cc3)o2)SC1=S	96	102	99	83	163*	169*	131	99	111	102	1.2
CC(C)[C@@]1(c2ccccc2)ON(c2ccccc2C(F)(F)F)C1=O	105	99	94	100	110	105	96	102	104	97	-0.2
CCOc1ccc2nc(N/C(N)=N/C(=S)Nc3ccc(C)c(C)c3)nc(C)c2c1	97	102	102	96	103	.	.	.	.	.	.
O=C(CCn1c(=O)c2cccn2c2cccnc21)N1CCN(c2cccc(Cl)c2)CC1	100	103	103	104	126	.	.	.	.	.	.
COc1ccc(Nc2cc(C(=O)NCCCN3CCOCC3)c3ccccc3n2)cc1	96	99	103	95	94	.	.	.	.	.	.
Cc1ccc(NC(=O)CCc2ccccc2)cc1S(=O)(=O)N1CCOCC1	88	88	109	111	151*	101	100	99	102	99	0
Nc1cc(Oc2cccc(Cl)c2)nc(NCc2ccccc2)n1	.	.	.	.	.	.	.	.	.	.	.	Yeast autofl DR=0;TORC1 bypass=0
O=C(NCCCn1ccnc1)/C(=C\c1ccc(Br)cc1)NC(=O)c1ccccc1	114	112	110	120	106	.	.	.	.	.	.
O=C(/C=C/c1ccc(Cl)cc1)c1cccnc1	55	58	94	40	88	111	108	100	111	94	.
Cc1c(C(=O)Nc2ccc(S(=O)(=O)N(C)C3CCN(C)CC3)cc2)oc2c(Cl)cccc12	83	99	96	101	107	.	.	.	.	.	.
Cc1cc(C)c2c(n1)nn1c(NCCOCCO)cc(C)nc21	104	86	134	82	104	.	.	.	.	.	.
O=C(OCC(=O)N1CCN(C(=O)c2ccco2)CC1)c1cc(-c2ccc(F)cc2)nc2ccccc12	105	72	104	129	187*	148	201*	72	133	120	-0.1	Yeast autofl DR=0.29;TORC1 bypass=3
N=C1C(c2nc3ccccc3s2)=C(O)CN1c1ccccc1	109	116	107	107	104	.	.	.	.	.	.
COc1ccc(-c2cc(=O)c3c(OC)c(OC)c(OC)c(OC)c3o2)cc1OC	84	75	93	91	234*	101	101	100	102	97	.
SMILES	CIT2 TOR yeast	RPL19A-GFP yeast	MEP2-GFP yeast	AGP1 TOR yeast	LAP4 TOR yeast	LAP4 cherry2	MEP2-GFP pick2	RPL19A-GFP pick2	CIT2 GFP CP2	AGP1 GFP CP2	Yeast autofluor	others
CNc1nc(N)c([N+](=O)[O-])c(NCC2CCCO2)n1 (stereo not given)	97	96	97	96	105	.	.	.	.	.	.	Yeast autofl DR=0.06;TORC1 bypass=3
Cc1ccc(S(=O)(=O)N2CCN(CCc3ccccc3)CC2)c(C)c1	104	101	108	102	100	.	.	.	.	.	.
O=C(CCC(=O)Nc1ccccc1)NCCO	97	100	102	99	101	.	.	.	.	.	.
Cc1ccc(-c2nc(C)sc2CC(=O)Nc2nnc(C)s2)cc1	94	53	155	41	97	113	122	100	118	104	0
COc1ccc(S(=O)(=O)N2CCc3ccccc32)cc1C(=O)NC1(C)CCS(=O)(=O)C1 (stereo not given)	165*	117	172	125	158*	97	94	100	104	97	.
Nc1c(C(=O)NC2CC2)sc2nc3c(c(-c4ccco4)c12)CC/C3=C/c1ccco1	86	71	261*	38	195*	141	113	106	119	101	.
O=C1N(c2ccccc2C(F)(F)F)O[C@]1(c1ccccc1)C1CCCCC1	99	95	89	71	85	107	102	105	115	107	-0.1
Clc1cc(Cl)cc(Nc2cc(Oc3cccc(Cl)c3)nc(NCc3ccccc3)n2)c1	.	.	.	.	.	.	.	.	.	.	.	Yeast autofl DR=0.16;TORC1 bypass=3
O=C(NC(=S)NNC(=O)c1cnccn1)c1ccc(F)cc1	91	102	109	80	232*	.	.	.	.	.	0.61	Yeast autofl DR=0.49;TORC1 bypass=3
O=C(O)c1nccnc1C(=O)Nc1ccccc1-c1ccccc1	99	96	98	108	103	.	.	.	.	.	.

Compound activity as filed in PubChem.
